According to PubChem BioAssay:
Unmarked numbers belong to inactive results. No rule for the calls is given here.

The compounds below were run against Pantothenate synthetase (Mycobacterium tuberculosis (strain ATCC 25618 / H37Rv)) (UniProt P9WIL5) (assay: Coupled enzyme confirmation of inhibitors against recombinant Mtb PanC (AID 375;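 also: 0% = full reaction with vehicle and 100% = no enzyme background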)). Conditions: coupled enzyme assay; at 10 µM, hits give high values.
Chain of Pantothenate synthetase (Mycobacterium tuberculosis (strain ATCC 25618 / H37Rv)) (P9WIL5 whole entry, looked up): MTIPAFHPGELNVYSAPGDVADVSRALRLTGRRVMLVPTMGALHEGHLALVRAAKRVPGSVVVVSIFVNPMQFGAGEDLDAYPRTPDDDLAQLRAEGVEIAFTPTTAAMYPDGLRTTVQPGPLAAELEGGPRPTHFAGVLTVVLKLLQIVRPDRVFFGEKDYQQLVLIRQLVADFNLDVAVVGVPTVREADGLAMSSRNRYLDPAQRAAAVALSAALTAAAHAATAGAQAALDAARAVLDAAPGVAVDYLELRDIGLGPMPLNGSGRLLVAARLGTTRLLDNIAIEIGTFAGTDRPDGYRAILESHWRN

Compound | inhibition [%]
CCOC(=O)C(NC(=O)CC)(Nc1ccc(S(=O)(=O)Nc2onc(C)c2C)cc1)C(F)(F)F (stereo not given) | 0
Cc1nc2ncnn2c(Nc2ccc3c(c2)OCCO3)c1C | 3
COc1cc(C2NC(=O)NC(C)=C2C(=O)OCC2CCCO2)ccc1O (stereo not given) | 0
CCCCOC(=O)Nc1nc2ccc(OC)cc2s1 | 5
CCOC(=O)c1cc(-c2ccc(Cl)s2)nc2c1c(C)nn2C | 0
CN(Cc1ccc(-n2cccn2)cc1)C(=O)c1cnn2c1NC(c1ccco1)CC2C(F)(F)F (stereo not given) | 0
CCOc1ccc(OCc2cccc(C(=O)N3CCOCC3)c2)cc1 | 2
Cc1cc(=O)oc2cc(OCC(=O)OCc3nnc(-c4ccccc4)o3)ccc12 | 1
CCCCOC(=O)n1c(SCC(=O)N(CC)CC)nc2ccccc21 | 0
CC(=O)OC1CSc2nc3ccccc3n2C1 (stereo not given) | 0
O=C(Nc1nnc(-c2ccc(Cl)cc2)o1)C1CCCCC1 | 0
O=C(NC1CCCC1)c1ccc2nc[nH]c2c1 | 0
CCCCOc1ccc(-c2ncc(Cl)cn2)cc1 | 0
COC(=O)c1ccc(CSc2ncnc3c2nnn3-c2ccc(OC)cc2)o1 | 0
Cn1c(=O)c2[nH]c(NCC3CCCO3)nc2n(-c2ccccc2)c1=O (stereo not given) | 0
Nc1nc(N2CCN(C/C=C/c3ccccc3)CC2)nc2ccccc12 | 7
O=C1N=C(N2CCOCC2)CS1 | 0
CCn1cc(C(=O)NCC2CCCO2)c(=O)c2cc(S(=O)(=O)N(C)C)ccc21 (stereo not given) | 0
CCN1CCN(S(=O)(=O)Cc2ccccc2)CC1 | 0
COc1cc2[nH]c(=O)n(CCCCCC(=O)N3CCN(c4ccccn4)CC3)c(=O)c2cc1OC | 2

Compound | inhibition [%]
c1ccc2c(c1)nc(NCCN1CCOCC1)c1nncn12 | 2
O=C(Nc1ccncc1)c1cc2ccccc2o1 | 3
COc1ccc(N2CCN(Cc3nc(-c4ccc(Cl)cc4Cl)no3)CC2)cc1 | 6
CC(=O)C1=C(C)NC(C)=C(C(C)=O)C1c1cccs1 | 0
Cc1ccc(NC(=O)CSc2nnc(-c3ccc(S(=O)(=O)N4CCOCC4)cc3)n2C)cc1 | 1
C=CCSc1nc2c(c(=O)[nH]c(=O)n2C)n1CC | 2
CC1=Nn2c(nnc2-c2ccc(F)cc2)SC1 | 0
CC(=O)NCCn1c(SCC(=O)NCC2CCCO2)nc2ccccc2c1=O (stereo not given) | 0
O=C(c1ccc(Cl)c(F)c1F)N1CCCC1 | 3
CCOC(=O)CNC(=O)CSc1ncnc2c1cnn2-c1ccccc1 | 0
CCCNCC(O)COc1ccccc1C(=O)CCc1ccccc1 (stereo not given) | 0
Cc1cc(C(=O)Nc2ccccc2C#N)n(-c2ccccc2)n1 | 0
COc1cc(CN2CCN(C(=O)CC(C)C)CC2)cc(OC)c1O | 0
CC1(C)Cc2c(sc3c2C2=NCCN2C=N3)CO1 | 0
CCn1c(C(=O)OC)cc2c1ccn2-c1ccc(F)cc1 | 0
COc1ccc(Nc2nc(-c3sc(N)nc3C)cs2)cc1 | 3
O=C(Cn1cc2c(n1)CCCCC2)N1CCc2ccccc21 | 0
O=C(CSc1nnc(-c2cccs2)o1)N1CCOCC1 | 0
CC(C(=O)N1c2ccc(F)cc2CCC1C)N1C(=O)c2ccccc2C1=O (stereo not given) | 5
COc1ccc(-c2noc(-c3ccccc3C(=O)Nc3cccnc3)n2)cc1OC | 0
